# Laboratory results reported in PubChem BioAssay (NCATS).
# Results filed as inconclusive are left out. The source made the active and inactive calls. Unless noted, the call rests on the fitted dose curve; in most records, active means well fitted curve in the direction sought with a large enough effect; inconclusive means small, poorly fitted or top-dose-only effect, or another doubt; inactive means no such curve, though single readings can be large; an effect the other way counts as inactive or inconclusive.
# Columns and labels:
# [1] = biological target: Lysosomal acid glucosylceramidase (Homo sapiens) (UniProt P04062); assay: Glucocerebrosidase-p2 (AID 348; in the data active means potency below about 10 µM; further: potency means the concentration at half of the fitted maximal effect); details: purified GBA, blue fluorogenic substrate, 40 min
# Outline: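 Compounds titrated from 0.6 nM upwards against 0.2 nM enzyme in pH 5.9 citric acid/KH2PO4, taurocholate, tween-20; blue fluorogenic substrate 80 uM, 40 min room temperature, stopped and read Ex 365/Em 440 for AC50.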
# [2] = AP1 Signaling Pathway (AID 357; active means well fitted curve in either direction with a large enough effect, not every such curve was filed as active;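 further: ME-180 reporter cells stimulated with EGF at its EC50 level; on the % scale 0 is the no-effect control and ±100 the full control effect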); details: ME-180 AP-1-bla reporter, EGF-induced, beta-lactamase ratio, 5 h; at 7.69 µM (top of the series) unless noted
# Outline: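 Titration-series screen for positive or negative modulators of EC50 EGF-induced signaling in ME-180 cells carrying an AP-1-driven beta-lactamase reporter. After 5 hours at 37 degrees Celsius, CCF4 460nm/530nm emission ratio gave %Activity; AC50 values derived.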
# [3] = biological target: Cytochrome P450 1A2 (Homo sapiens) (UniProt P05177); assay: p450-cyp1a2 (AID 410; calls by dose curve; further: potency means the concentration at half of the fitted maximal effect;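 on activity change, negative = inhibition: -100% = full effect of reference inhibitor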); details: recombinant CYP1A2, luciferin-ME demethylation, luminescence; series mostly up to 57 µM
# Outline: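 Human CYP1A2 (20nM) demethylated Luciferin-ME at its Km (100uM) in 100mM KPO4. After 10 min compound preincubation, NADPH regeneration ran the reaction 60 min at room temperature. Luciferin was read by luminescence, normalized to 57 uM furafylline.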
# [4] = NFAT Signaling Pathway (AID 444; active means well fitted curve in either direction with a large enough effect, not every such curve was filed as active;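 further: carbachol stimulus at about its EC50 of 1 µM final; on the % scale 0 is the no-effect control and ±100 the full control effect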); details: Jurkat NFAT-bla M1, carbachol, beta-lactamase ratio, 5 h; at 7.69 µM (top of the series) unless noted
# Outline: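 Read-out: CCF4 FRET ratio (460 nm/530 nm) after 1 h RT dye loading, used for %activity and AC50 from titration series. Cells: Jurkat NFAT-β-lactamase/M1 line, treated with compound plus 1 uM carbachol for 5 h, 37 °C.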
# [5] = Stat Signaling Pathway (AID 446; active means well fitted curve in either direction with a large enough effect, not every such curve was filed as active;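 further: ME-180 cervical cancer cells given 40 pM IL-6 alongside compound; SIE-controlled beta-lactamase reporter measured as 460/530 nm FRET emission ratio; on the % scale 0 is the no-effect control and ±100 the full control effect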); details: ME-180 (cervical carcinoma) SIE beta-lactamase reporter, IL-6 stimulated, 5 h; at 7.69 µM (top of the series) unless noted
# Outline: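 IL-6/STAT signaling read in ME-180 cells via an SIE beta-lactamase reporter. Stimulus was 40 pM IL-6 (its AC50) for 5 hrs, so both activation and inhibition register.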
# [6] = biological target: Glucocorticoid receptor (Homo sapiens) (UniProt P04150); assay: GR-EFC Redistribution (AID 451; calls by dose curve; further: potency means the concentration at half of the fitted maximal effect); details: CHO-K1 GR-EFC translocation, beta-gal luminescence, 2 h
# Outline: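 Translocation of GR-ED fusion to nuclear EA restores b-gal, read by luminescence after 1 h room-temperature detection. Engineered CHO-K1 biosensor cells, 1,000/well, exposed 2 h at 37 C to titrations up to 46 uM final.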
# [7] = biological target: 3',5'-cyclic-AMP phosphodiesterase 4B (Homo sapiens) (UniProt Q07343); assay: qHTS Assay for Inhibitors of PDE-IV (AID 607; active means well fitted activation curve with a large enough effect in the main read-out, with a control signal flat, not every such curve was filed as active; further: % of control where 0% means no effect); details: HEK293 ACTOne CNG channel cells, membrane potential fluorescence; series mostly up to 22.9 µM
# Outline: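 Live HEK293 cells with a modified cyclic nucleotide-gated (CNG) channel report intracellular cAMP via membrane-potential dye fluorescence (ex 535/em 590 nm). Endogenous PDE-IV was targeted. Compounds were tested at up to 22.9 uM final; RO 20-1724 100 uM served as control.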
# [8] = qHTS Assay for Lipid Storage Modulators (AID 1519; calls by dose curve); details: Drosophila S3 cells, BODIPY lipid droplet/cell ratio, laser cytometry, cells loaded with oleic acid; for activity change, negative = inhibition: at 57.5 µM (top of the series)
# Outline: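 Cells seeded at 5,000 per well were treated with compounds over a concentration series and loaded with oleic acid (400 uM, as added). Lipid droplet fluorescence (488 nm excitation, 500-530 nm channel) was read by laser-scanning cytometry and normalized to 20 uM Triacsin C.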
# [9] = Primary qHTS for small molecule stabilizers of the endoplasmic reticulum resident proteome: Secreted ER Calcium Modulated Protein (SERCaMP) assay (AID 1508630); details: SH-SY5Y GLuc-SERCaMP (Gaussia luciferase released on ER calcium loss) secretion, thapsigargin, luminescence; series mostly up to 38.4 µM; further: on the % scale 0 is the no-effect control and ±100 the full control effect
# Outline: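 GLuc-SERCaMP-expressing SH-SY5Y cells, pretreated 16 h with compound, are challenged with thapsigargin to empty ER calcium stores; after 4 h, coelenterazine is added directly to the medium and luminescence is imaged.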
# [10] = biological target: Rap guanine nucleotide exchange factor 3 (Homo sapiens) (UniProt O95398); assay: Confirmatory qHTS for agonist of cAMP-regulated guanine nucleotide exchange factor 3 (EPAC1) (AID 1645881); details: EPAC1 Rap1B BODIPY-GDP exchange fluorescence, 100% = cAMP control response; series mostly up to 154 µM;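 further: EPAC1 catalysed release of BODIPY-GDP from Rap1B seen as fluorescence loss; nearly all actives have a fitted effect of over 75% in size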
# [11] = biological target: Rap guanine nucleotide exchange factor 4 (Homo sapiens) (UniProt Q8WZA2); assay: Confirmatory qHTS for agonist of cAMP-regulated guanine nucleotide exchange factor 4 (EPAC2) (AID 1645884); details: EPAC2 GEF activity, Rap1B-BODIPY-GDP fluorescence, percent relative to cAMP agonist control; series mostly up to 154 µM;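 further: nucleotide exchange releases bodipy-GDP from Rap1 and this lowers its fluorescence; on the % scale 0 is the no-effect control and ±100 the full control effect; nearly all actives have a fitted effect of over 65% in size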
# [12] = biological target: Rap guanine nucleotide exchange factor 4 (Homo sapiens) (UniProt Q8WZA2); assay: Confirmatory qHTS for antagonist of cAMP-regulated guanine nucleotide exchange factor 4 (EPAC2) (AID 1645885); details: EPAC2 Rap1B-BODIPY-GDP exchange fluorescence, biochemical; series mostly up to 114 µM; further: on the % scale 0 is the no-effect control and ±100 the full control effect; nearly all actives have a fitted effect of over 25% in size
# [13] = biological target: Glucocorticoid receptor (Homo sapiens) (UniProt P04150); assay: GR-GFP Redistribution (AID 450;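 active means compounds whose dose series gives a full or clear partial fitted curve of increased nuclear translocation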; further: potency means the concentration at half of the fitted maximal effect); details: U2OS GR-GFP nuclear translocation, laser cytometry, 2 h
# [14] = biological target: Mitogen-activated protein kinase 10 (Mus musculus) (UniProt Q61831); assay: JNK3 AlphaScreen Assay (AID 530; active means well fitted curve in either direction with a large enough effect, not every such curve was filed as active); details: JNK3 lysate, c-Jun phosphorylation; series mostly up to 57.1 µM
# Outline: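 Room-temperature AlphaScreen kinase assay; pre-activated HepG2 lysate as JNK3 source, biotin-GST-cJun(1-79) substrate, 10 uM ATP, compound 15 min preincubation.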
# [15] = biological target: Dual specificity protein kinase CLK4 (Homo sapiens) (UniProt Q9HAZ1); assay: qHTS Assay for Inhibitors of CDC-like Kinase 4 (Kinase-Glo Assay) (AID 1770); details: recombinant Clk4, Kinase-Glo ATP depletion luminescence; series mostly up to 66.7 µM; further: on the % scale 0 is the no-effect control and ±100 the full control effect; nearly all actives have a fitted effect of over 65% in size
# Outline: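 25 nM Clk4 with 100 uM RS repeat peptide and 1 uM ATP (final) in Tris pH7.5, 10 mM MgCl2, 4.5 h at room temperature. Remaining ATP measured by Kinase-Glo luciferase luminescence.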
# [16] = biological target: Dual specificity protein kinase CLK4 (Homo sapiens) (UniProt Q9HAZ1); assay: qHTS Assay for Inhibitors of CDC-like Kinase 4 (ADP-Glo Assay) (AID 1771); details: recombinant CLK4, ADP-Glo luminescence; series mostly up to 80 µM; further: on the % scale 0 is the no-effect control and ±100 the full control effect; nearly all actives have a fitted effect of over 70% in size
# Outline: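 Clk4 (25 nM) was incubated 1 hr at room temperature with 100 uM RS repeat peptide and 1 uM ATP in buffer with 2 mM MgCl2, 0.5 mM EGTA, 2.5 mM DTT. ADP formed was quantified by ADP-Glo luminescence.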
# [17] = biological target: Dual specificity protein kinase CLK4 (Homo sapiens) (UniProt Q9HAZ1); assay: qHTS Assay for Inhibitors of CDC-like Kinase 4 (ADP-FP Assay) (AID 1795); details: Transcreener ADP fluorescence polarization; series mostly up to 50 µM;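 further: recombinant human CLK4 phosphorylating RS repeat peptide at 1 µM ATP; on the % scale 0 is the no-effect control and ±100 the full control effect; nearly all actives have a fitted effect of over 60% in size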
# Outline: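 Recombinant Clk4 (6.25 nM) phosphorylated 100 uM RS repeat peptide with 1 uM ATP in 25 mM Tris pH 7.5, 10 mM MgCl2, 0.5 mM EGTA, 2.5 mM DTT, 0.01% Triton X-100 for 1 h. ADP was detected by Transcreener ADP2 competitive fluorescence polarization after 30 min at room temperature.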
# [18] = biological target: Ubiquitin carboxyl-terminal hydrolase 1 (Homo sapiens) (UniProt O94782); assay: Inhibitors of USP1/UAF1: Pilot qHTS (AID 504865); details: purified USP1/UAF1, Ub-rhodamine cleavage fluorescence; series mostly up to 54.9 µM;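 further: rhodamine fluorescence freed from ubiquitin-rhodamine substrate followed over time; top concentration of the series differs between compounds; on the % scale 0 is the no-effect control and ±100 the full control effect; nearly all actives have a fitted effect of over 35% in size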
# Outline: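 USP1/UAF1 complex at 1 nM preincubated 15 min at room temperature with compound, then Ub-Rho substrate added at 150 nM final. Fluorescence (480/540 nm) read kinetically in 50 mM HEPES pH 7.8, 0.5 mM EDTA, 1 mM TCEP, 0.1 mg/ml BSA, 0.01% Tween-20.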
# [19] = biological target: Cytochrome P450 3A4 (Homo sapiens) (UniProt P08684); assay: qHTS Assay for Activators of Cytochrome P450 3A4 (AID 885); details: recombinant CYP3A4, Luciferin-PPXE luminescence, 60 min; series mostly up to 57.1 µM; further: nearly all actives have a fitted effect of over 65% in size
# Outline: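 Quantitative HTS format: compounds preincubated with 20nM human CYP3A4 and Luciferin-PPXE substrate at KM, reaction started by NADPH regeneration, stopped after 60 min, luciferase luminescence read 20 min later.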
# [20] = measured here: cell count channel max response
# [21] = measured here: lipid channel max response
# Chain of Dual specificity protein kinase CLK4 (Homo sapiens) (Q9HAZ1 whole entry, looked up): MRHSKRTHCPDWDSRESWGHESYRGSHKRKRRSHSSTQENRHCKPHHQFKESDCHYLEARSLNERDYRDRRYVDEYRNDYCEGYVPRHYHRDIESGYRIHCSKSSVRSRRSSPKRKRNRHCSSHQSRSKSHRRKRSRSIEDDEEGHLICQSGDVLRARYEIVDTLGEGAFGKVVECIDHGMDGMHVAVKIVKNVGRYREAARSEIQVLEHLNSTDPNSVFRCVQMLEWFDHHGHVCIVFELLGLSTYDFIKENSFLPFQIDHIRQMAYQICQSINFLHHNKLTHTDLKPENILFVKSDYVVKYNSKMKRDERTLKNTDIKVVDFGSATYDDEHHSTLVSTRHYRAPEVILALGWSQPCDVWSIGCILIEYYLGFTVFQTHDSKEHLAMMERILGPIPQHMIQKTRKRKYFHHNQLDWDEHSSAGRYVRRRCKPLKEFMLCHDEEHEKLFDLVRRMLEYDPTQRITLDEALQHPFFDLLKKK
# Chain of Glucocorticoid receptor (Homo sapiens) (P04150 whole entry, looked up, the tested form may be a part): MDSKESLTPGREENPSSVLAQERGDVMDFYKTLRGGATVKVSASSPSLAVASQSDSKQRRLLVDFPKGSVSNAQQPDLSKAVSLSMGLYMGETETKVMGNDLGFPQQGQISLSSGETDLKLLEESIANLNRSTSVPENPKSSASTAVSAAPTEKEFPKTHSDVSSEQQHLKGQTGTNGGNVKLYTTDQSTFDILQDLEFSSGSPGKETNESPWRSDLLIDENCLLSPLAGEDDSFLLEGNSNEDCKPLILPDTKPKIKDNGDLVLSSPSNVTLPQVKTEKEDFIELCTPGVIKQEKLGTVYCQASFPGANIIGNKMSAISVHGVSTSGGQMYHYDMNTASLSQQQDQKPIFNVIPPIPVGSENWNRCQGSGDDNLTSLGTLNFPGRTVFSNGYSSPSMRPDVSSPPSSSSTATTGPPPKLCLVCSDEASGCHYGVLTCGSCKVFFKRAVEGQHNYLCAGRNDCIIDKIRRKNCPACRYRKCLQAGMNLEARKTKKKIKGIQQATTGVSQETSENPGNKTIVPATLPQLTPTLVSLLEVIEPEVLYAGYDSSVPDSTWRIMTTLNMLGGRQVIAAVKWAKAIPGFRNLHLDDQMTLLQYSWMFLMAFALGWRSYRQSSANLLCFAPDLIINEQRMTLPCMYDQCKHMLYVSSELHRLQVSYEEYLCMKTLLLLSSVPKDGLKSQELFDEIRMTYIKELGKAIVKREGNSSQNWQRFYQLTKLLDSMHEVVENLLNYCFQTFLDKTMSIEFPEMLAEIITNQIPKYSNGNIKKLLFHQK
# Chain of Cytochrome P450 1A2 (Homo sapiens) (P05177 whole entry, looked up): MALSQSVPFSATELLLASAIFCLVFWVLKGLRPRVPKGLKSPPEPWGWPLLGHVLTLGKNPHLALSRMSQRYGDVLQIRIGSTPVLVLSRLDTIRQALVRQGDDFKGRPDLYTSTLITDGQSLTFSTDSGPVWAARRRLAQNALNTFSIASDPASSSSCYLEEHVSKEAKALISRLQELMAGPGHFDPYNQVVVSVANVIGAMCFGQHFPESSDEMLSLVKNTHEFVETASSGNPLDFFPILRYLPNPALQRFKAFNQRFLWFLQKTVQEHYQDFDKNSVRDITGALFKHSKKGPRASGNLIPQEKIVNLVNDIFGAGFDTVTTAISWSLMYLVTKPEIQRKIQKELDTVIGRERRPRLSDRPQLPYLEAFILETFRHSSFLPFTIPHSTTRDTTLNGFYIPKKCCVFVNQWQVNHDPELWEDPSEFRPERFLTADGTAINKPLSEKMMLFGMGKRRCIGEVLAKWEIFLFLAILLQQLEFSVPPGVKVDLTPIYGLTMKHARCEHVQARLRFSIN
# Chain of 3',5'-cyclic-AMP phosphodiesterase 4B (Homo sapiens) (Q07343 whole entry, looked up): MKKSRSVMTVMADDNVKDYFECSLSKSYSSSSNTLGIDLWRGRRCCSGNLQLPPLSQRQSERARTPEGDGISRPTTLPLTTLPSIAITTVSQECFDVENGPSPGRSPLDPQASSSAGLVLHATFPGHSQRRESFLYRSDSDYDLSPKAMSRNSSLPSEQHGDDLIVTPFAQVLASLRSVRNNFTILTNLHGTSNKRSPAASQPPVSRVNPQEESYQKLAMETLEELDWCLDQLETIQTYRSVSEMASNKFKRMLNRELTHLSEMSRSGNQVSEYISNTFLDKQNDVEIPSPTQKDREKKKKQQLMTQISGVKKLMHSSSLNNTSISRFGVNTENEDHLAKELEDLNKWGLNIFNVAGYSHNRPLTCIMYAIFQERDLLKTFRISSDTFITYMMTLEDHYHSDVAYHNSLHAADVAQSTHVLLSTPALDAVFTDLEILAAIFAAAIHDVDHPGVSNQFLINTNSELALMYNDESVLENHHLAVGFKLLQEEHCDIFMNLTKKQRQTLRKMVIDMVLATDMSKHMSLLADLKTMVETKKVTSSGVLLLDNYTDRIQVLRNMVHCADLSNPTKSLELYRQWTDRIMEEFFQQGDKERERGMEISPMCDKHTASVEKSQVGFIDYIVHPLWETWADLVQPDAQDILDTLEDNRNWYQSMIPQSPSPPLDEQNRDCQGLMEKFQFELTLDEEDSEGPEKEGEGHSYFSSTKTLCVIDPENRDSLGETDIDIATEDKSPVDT
# Chain of Ubiquitin carboxyl-terminal hydrolase 1 (Homo sapiens) (O94782 whole entry, looked up): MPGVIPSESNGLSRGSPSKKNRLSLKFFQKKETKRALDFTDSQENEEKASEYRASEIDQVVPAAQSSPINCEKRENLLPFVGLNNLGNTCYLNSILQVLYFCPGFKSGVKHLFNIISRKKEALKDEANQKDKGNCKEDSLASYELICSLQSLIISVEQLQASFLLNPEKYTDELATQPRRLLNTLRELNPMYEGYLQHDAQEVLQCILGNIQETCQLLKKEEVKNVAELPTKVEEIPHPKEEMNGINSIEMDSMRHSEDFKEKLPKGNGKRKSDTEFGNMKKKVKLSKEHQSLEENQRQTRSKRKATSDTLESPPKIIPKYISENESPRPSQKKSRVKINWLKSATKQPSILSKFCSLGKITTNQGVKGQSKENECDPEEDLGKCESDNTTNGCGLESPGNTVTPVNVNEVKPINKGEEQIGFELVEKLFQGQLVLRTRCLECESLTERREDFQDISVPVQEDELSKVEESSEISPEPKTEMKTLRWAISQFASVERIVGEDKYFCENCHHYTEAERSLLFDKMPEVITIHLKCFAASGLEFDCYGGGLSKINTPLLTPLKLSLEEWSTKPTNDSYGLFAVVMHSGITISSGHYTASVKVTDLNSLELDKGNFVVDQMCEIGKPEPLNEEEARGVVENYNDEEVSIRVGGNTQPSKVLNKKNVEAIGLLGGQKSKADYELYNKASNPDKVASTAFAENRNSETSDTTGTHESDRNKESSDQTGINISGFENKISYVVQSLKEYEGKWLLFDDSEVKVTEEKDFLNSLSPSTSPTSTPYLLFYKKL
# Chain of Lysosomal acid glucosylceramidase (Homo sapiens) (P04062 whole entry, looked up): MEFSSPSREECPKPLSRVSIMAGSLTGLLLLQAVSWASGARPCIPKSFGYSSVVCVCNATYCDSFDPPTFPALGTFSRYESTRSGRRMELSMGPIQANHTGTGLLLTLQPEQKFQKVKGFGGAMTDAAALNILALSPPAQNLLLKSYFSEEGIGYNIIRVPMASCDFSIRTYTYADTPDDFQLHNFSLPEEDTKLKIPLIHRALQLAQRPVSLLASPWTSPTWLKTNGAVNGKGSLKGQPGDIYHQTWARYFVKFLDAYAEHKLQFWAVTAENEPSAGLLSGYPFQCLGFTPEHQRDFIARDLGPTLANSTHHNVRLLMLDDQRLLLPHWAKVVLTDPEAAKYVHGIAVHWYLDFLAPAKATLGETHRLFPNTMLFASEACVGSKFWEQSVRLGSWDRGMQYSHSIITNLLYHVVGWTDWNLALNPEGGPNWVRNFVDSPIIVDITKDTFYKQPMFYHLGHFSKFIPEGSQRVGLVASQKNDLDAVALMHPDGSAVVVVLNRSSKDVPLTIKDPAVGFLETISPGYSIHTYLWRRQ
# Chain of Cytochrome P450 3A4 (Homo sapiens) (P08684 whole entry, looked up): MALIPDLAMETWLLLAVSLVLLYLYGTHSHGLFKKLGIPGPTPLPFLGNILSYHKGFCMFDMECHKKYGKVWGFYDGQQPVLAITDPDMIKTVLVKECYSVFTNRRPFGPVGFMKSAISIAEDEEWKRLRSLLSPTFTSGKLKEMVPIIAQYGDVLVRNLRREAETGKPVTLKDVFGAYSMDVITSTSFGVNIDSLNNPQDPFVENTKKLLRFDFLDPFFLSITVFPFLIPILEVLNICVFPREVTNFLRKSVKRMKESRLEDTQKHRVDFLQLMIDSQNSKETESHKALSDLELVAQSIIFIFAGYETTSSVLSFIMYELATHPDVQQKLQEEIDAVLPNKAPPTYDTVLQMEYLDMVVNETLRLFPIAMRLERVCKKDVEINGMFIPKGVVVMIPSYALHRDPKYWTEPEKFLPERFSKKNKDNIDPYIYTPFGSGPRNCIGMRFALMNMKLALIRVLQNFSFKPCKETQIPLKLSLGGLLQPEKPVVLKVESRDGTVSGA
smiles,measurement,setting,value
COCC(=O)N1CCC2(CC1)CN(c1ccccn1)C2,Potency,[1],> 11.4 µM (inactive)
same,"activity change, negative = inhibition",[2],-0.233% (inactive)
same,Potency,[3],inactive
same,"activity change, negative = inhibition",[4],1.7% (inactive)
same,"activity, negative = inhibition",[5],9.91% (inactive)
same,Potency,[6],> 46 µM (inactive)
same,Potency,[7],inactive
same,"activity change, negative = inhibition",[8],1.23% (inactive)
same,max response,[8]; [20],1.59%
same,max response,[8]; [21],3.63%
same,Potency,[9],inactive
same,outcome,[10],inactive
same,outcome,[11],inactive
same,Potency,[12],inactive
Cc1nc2cnc(N(C)C)nc2n(CCC#N)c1=O,Potency,[1],> 11.4 µM (inactive)
same,"activity change, negative = inhibition",[2],-8.9% (inactive)
same,Potency,[3],10 µM (active)
same,"activity change, negative = inhibition",[4],-13.7% (inactive)
same,"activity, negative = inhibition",[5],-1.16% (inactive)
same,Potency,[13],> 9.22 µM (inactive)
same,Potency,[6],> 46 µM (inactive)
same,outcome,[14],inactive
same,Potency,[7],inactive
same,"activity change, negative = inhibition",[8],2.74% (inactive)
same,max response,[8]; [20],4.56%
same,max response,[8]; [21],5.95%
same,Potency,[15],inactive
same,Potency,[16],inactive
same,Potency,[17],inactive
same,Potency,[18],inactive
same,Potency,[9],inactive
Cc1cnc(CNc2ccnc(-c3c(C)noc3C)n2)cn1,Potency,[1],> 11.4 µM (inactive)
same,"activity change, negative = inhibition",[2],1.51% (inactive)
same,Potency,[3],12.6 µM (active)
same,"activity change, negative = inhibition",[4],10.3% (inactive)
same,"activity, negative = inhibition",[5],1.5% (inactive)
same,Potency,[13],> 46 µM (inactive)
same,Potency,[6],> 46 µM (inactive)
same,outcome,[14],inactive
same,Potency,[7],inactive
same,Potency,[19],inactive
same,"activity change, negative = inhibition",[8],7.48% (inactive)
same,max response,[8]; [20],24.6%
same,max response,[8]; [21],37.5%
same,Potency,[15],inactive
same,Potency,[16],inactive
same,Potency,[17],inactive
same,Potency,[18],inactive
same,Potency,[9],inactive
Cc1ccccc1-c1cc(NCCN2CCOCC2)ncn1,Potency,[1],> 11.4 µM (inactive)
same,"activity change, negative = inhibition",[2],-3.13% (inactive)
same,Potency,[3],31.6 µM (active)
same,"activity change, negative = inhibition",[4],-3.03% (inactive)
same,"activity, negative = inhibition",[5],2.72% (inactive)
same,Potency,[13],> 46 µM (inactive)
same,Potency,[6],> 46 µM (inactive)
same,outcome,[14],inactive
same,Potency,[7],inactive
same,"activity change, negative = inhibition",[8],-1.17% (inactive)
same,max response,[8]; [20],-3.29%
same,max response,[8]; [21],-5.46%
same,Potency,[15],inactive
same,Potency,[16],inactive
same,Potency,[17],inactive
same,Potency,[18],inactive
same,Potency,[9],inactive
Cn1c(=O)c(-c2ccc(Cl)cc2)nc2cnc(Oc3cccc(Cl)c3)nc21,Potency,[1],> 11.4 µM (inactive)
same,"activity change, negative = inhibition",[2],-7.62% (inactive)
same,Potency,[3],0.251 µM (active)
same,"activity change, negative = inhibition",[4],-6.5% (inactive)
same,"activity, negative = inhibition",[5],-0.313% (inactive)
same,Potency,[13],> 9.22 µM (inactive)
same,Potency,[6],> 46 µM (inactive)
same,outcome,[14],inactive
same,Potency,[7],inactive
same,"activity change, negative = inhibition",[8],5.31% (inactive)
same,max response,[8]; [20],11.8%
same,max response,[8]; [21],14.2%
same,Potency,[15],inactive
same,Potency,[16],inactive
same,Potency,[17],inactive
same,Potency,[18],inactive
same,Potency,[9],inactive
Cc1nc2cnc(N3CCOCC3)nc2n(C)c1=O,Potency,[1],> 11.4 µM (inactive)
same,"activity change, negative = inhibition",[2],-9.18% (inactive)
same,Potency,[3],6.31 µM (active)
same,"activity change, negative = inhibition",[4],3.85% (inactive)
same,"activity, negative = inhibition",[5],-2.49% (inactive)
same,Potency,[13],> 9.22 µM (inactive)
same,Potency,[6],> 46 µM (inactive)
same,outcome,[14],inactive
same,Potency,[7],inactive
same,"activity change, negative = inhibition",[8],4.73% (inactive)
same,max response,[8]; [20],11.2%
same,max response,[8]; [21],13.5%
same,Potency,[15],inactive
same,Potency,[16],inactive
same,Potency,[17],inactive
same,Potency,[18],inactive
same,Potency,[9],inactive
Cc1noc(C)c1-c1cncnc1NCc1ccccc1,Potency,[1],> 11.4 µM (inactive)
same,"activity change, negative = inhibition",[2],-6.64% (inactive)
same,Potency,[3],25.1 µM (active)
same,"activity change, negative = inhibition",[4],0.549% (inactive)
same,"activity, negative = inhibition",[5],-5.87% (inactive)
same,Potency,[13],> 46 µM (inactive)
same,Potency,[6],> 46 µM (inactive)
same,outcome,[14],inactive
same,Potency,[7],inactive
same,Potency,[19],inactive
same,"activity change, negative = inhibition",[8],6.38% (inactive)
same,max response,[8]; [20],0.495%
same,max response,[8]; [21],15.9%
same,Potency,[15],inactive
same,Potency,[16],inactive
same,Potency,[17],inactive
same,Potency,[18],inactive
same,Potency,[9],inactive
